Screening results deposited in PubChem BioAssay by National Center for Advancing Translational Sciences (NCATS).
DRD3 agonist – qHTS of D3 Dopamine Receptor Agonist: qHTS; D(3) dopamine receptor (Homo sapiens), P35462; D3R DiscoveRx beta-arrestin cells, luminescence, 90 min; max activation, %; hit rate 0.58% among 410,000; AID 652048, 2013; in the data active = max activation above about 30%; also: 0% is about no effect
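Agonist mode: compounds and dopamine controls were applied to plated cells for 90 min at 37 degrees C after an overnight attachment at 1500 cells/well. Luminescent read-out followed 30 - 60 minutes at room temperature with DiscoveRx detection reagent.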
D3 antag – qHTS of D3 Dopamine Receptor Antagonist: qHTS; D(3) dopamine receptor (Homo sapiens), P35462; D3R cells, DiscoveRx beta-arrestin luminescence, antagonist mode; active compounds read low; max response, negative = inhibition, %; hit rate 2.5% among 360,000; in the data active = max response below about -50%; inconclusive = no clear call, values can overlap the other calls; also: % is scaled to controls: 0 for no effect and ±100 for the full control effect
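Cells plated overnight at 1500 cells/well, then exposed to library compounds with dopamine controls for 90 minutes at 37 degrees C. DiscoveRx reagent added for 30–60 minutes at room temperature; luminescence read, quantitative HTS format.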
LDHA inh – qHTS assay for inhibitors of human lactate dehydrogenase. L-lactate dehydrogenase A chain (Homo sapiens), P00338. purified LDHA, NADH/diaphorase-resazurin fluorescence; active compounds read low. activity change, % (values are at about 110 or 230 µM). hit rate 0.15% among 480,000. AID 1347041, 2019; in the data active = activity change below about -30%; inconclusive = mostly about -25% to -30%;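 also: plate controls were DMSO wells for no effect and wells without enzyme for full effect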
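Human LDH5 at 2 nM final in Tris HCl pH 7.4 with 0.06 mM NADH and 0.2 mM pyruvate, reacted 5 minutes at room temperature. Remaining NADH coupled via diaphorase/resazurin; resorufin fluorescence read at 0 and 20 minutes, normalized to enzyme-free and DMSO wells.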
PI4K2A inh – qHTS for small molecular inhibitors of PI4K2A. Phosphatidylinositol 4-kinase type 2-alpha (Homo sapiens), Q9BTU6. purified PI4K2A, ADP-Glo luminescence, 1 h; active compounds read low. activity change, negative = inhibition, % at 76.9 µM. hit rate 0.13% among 420,000. AID 1346378, 2018; in the data active = activity change below about -50%; inconclusive = mostly about -30% to -49%;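 also: -100% = wells without enzyme as full effect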
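PI4K2A activity was measured by ADP-Glo luminescence: enzyme (4 ug/mL stock) and phosphatidylinositol (1.2 mM stock) in Tris pH 7.5/MgCl2/EGTA/Triton X-100 buffer were reacted with ATP (300 microM stock) for one hour at ambient temperature.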
PI5P4Ka inh – qHTS for Inhibitors of phosphatidylinositol 5-phosphate 4-kinase (PI5P4K); max response, %; PI5P4Kalpha enzyme, ADP-Glo luminescence, 60 min; active compounds read low; Phosphatidylinositol 5-phosphate 4-kinase type-2 alpha (Homo sapiens), P48426; hit rate 1.2% among 330,000; active = max response of -50% or lower; inconclusive = between -30% and -50%; inactive = -30% or higher; also: value at the top dose of about 77 µM; % is scaled to controls: 0 for no effect and ±100 for the full control effect
Target sequence (P48426 whole entry, looked up): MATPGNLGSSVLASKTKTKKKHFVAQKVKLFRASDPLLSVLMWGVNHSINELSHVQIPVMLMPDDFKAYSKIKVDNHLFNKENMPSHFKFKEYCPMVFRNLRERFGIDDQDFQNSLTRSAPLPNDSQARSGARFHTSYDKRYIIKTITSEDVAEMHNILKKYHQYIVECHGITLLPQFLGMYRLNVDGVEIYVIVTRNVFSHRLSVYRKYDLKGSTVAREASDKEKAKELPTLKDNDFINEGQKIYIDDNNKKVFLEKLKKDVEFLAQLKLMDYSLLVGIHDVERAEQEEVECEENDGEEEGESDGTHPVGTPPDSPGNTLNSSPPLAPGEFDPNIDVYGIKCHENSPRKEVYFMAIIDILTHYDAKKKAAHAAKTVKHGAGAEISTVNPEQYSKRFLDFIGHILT
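Compounds were pin-transferred onto PI5P4Kalpha and substrate in HEPES pH 7.4 buffer with EGTA, CHAPS and 5% DMSO. ATP (5 microM final) started the reaction, which ran 60 minutes at room temperature before ADP-Glo detection.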
Starred values were filed as active, the others as inactive; ? = inconclusive; . = no result shown; ! = a repeat was not active. The list is not random: actives were taken first. Their share in the collection is about 3.3%.

SMILES	DRD3 agonist	D3 antag	LDHA inh	PI4K2A inh	PI5P4Ka inh
Cc1cc(F)ccc1NC(=O)C1CCCN(C(=O)Cc2cccc3ccccc23)C1 (stereo not given)	.	.	-3	.	.
COc1ccc(CN2CCC(N3CC(C)OC(C)C3)CC2)c(OC)c1 (stereo not given)	-2	-17	-32*	-3	-2
Cc1ccc(NC(=O)C2(C)CCN2C(=O)CC(c2ccccc2)c2ccccc2)cc1 (stereo not given)	67*	-25	-1	-2	21
CC(C(=O)O)c1cccc(Oc2ccccc2)c1 (stereo not given)	-29	-62*	-10	4	-5
O=C(Nc1ccc(Oc2ccccc2)cc1)c1ccc[n+]([O-])c1	.	.	2	.	.
COc1ccccc1-c1cc(C(F)(F)F)nc(S(=O)(=O)CCCC(=O)NC(C)C)n1	0	-67*	0	15	7
CC(=C/c1ccccc1)/C=N/Nc1nc(N2CCCCC2)nc(N2CCCCC2)n1	32*	15	-2	6	-7
CC(C)(C)c1ccc(C(=O)OCC(=O)NCc2ccco2)cc1	-3	-20	-10	-7	5
CCCOC(=O)c1cc(-c2ccc(/C=C3/C(=O)N(C)C(=O)C(C#N)=C3C)o2)ccc1Cl	0	3	6	-13	-58*
COc1ccc(NC(=S)NC(NC(=O)C(C)C)C(Cl)(Cl)Cl)c([N+](=O)[O-])c1 (stereo not given)	-1	-69*	3	73	-24
COc1cc(C=Nc2cccc(C)c2)c(O)c([N+](=O)[O-])c1	-30	-92*	22	-7	?
O=C(CCl)N1CCN(C/C=C/c2ccccc2)CC1	.	.	3	.	.
CC(C)CC(=O)Nc1nn2c(CC(C)C)nnc2s1	.	.	-13	.	.
CCOC(=O)C1(CCOc2ccccc2)CCN(Cc2cccc3nonc23)CC1	-4	-89*	-2	3	1
CCC(=O)N1N=C(c2ccccc2NS(C)(=O)=O)CC1c1ccco1 (stereo not given)	.	.	-2	.	.
CCCCCCCC(=O)NNC(=O)c1ccc2ccccc2n1	.	.	-1	.	.
COc1ccc(CC(=O)NNC2=Nc3cccc4cccc2c34)cc1	-22	-79*	-7	1	0
Cc1ccccc1C1CCCN1S(=O)(=O)c1ccc(C(C)(C)C)cc1 (stereo not given)	.	.	3	.	.
COc1ccc(OCCCCN(C)Cc2ccccc2)cc1	-27	-29	-12	2	3
COc1cc(/C=C(\CC(=O)O)c2nc3ccccc3s2)ccc1OCC(=O)Nc1ccccc1F	5	45	-35*	-4	-2
Cc1ccc2nc(NC(=O)c3ccc(OCC4CCCO4)cc3)sc2c1 (stereo not given)	49*	65	-7	-5	2
COc1ccc(OC)c2c1cc(C(=O)NCC(=O)Nc1nc(C)cs1)n2C	.	.	10	.	.
N#Cc1ccc(NC(=O)OC2CCC23CCC(c2ccccc2)CC3)cc1 (stereo not given)	.	.	.	-3	.
CCCNC(=O)CC(c1ccc(F)cc1)N1Cc2ccccc2C1=O (stereo not given)	.	.	-1	.	.
CC(C)CC(NC(=O)Cc1c[nH]c2ccccc12)C(=O)N(C)C (stereo not given)	.	.	4	.	.
SMILES	DRD3 agonist	D3 antag	LDHA inh	PI4K2A inh	PI5P4Ka inh
Cc1ccc(-c2nc3ccccc3c(=O)n2NC(=O)c2cccs2)cc1	3	-51*	-8	1	1
Cc1ccc2c(c1)C(O)(CC(=O)c1ccc(F)cc1)C(=O)N2 (stereo not given)	.	.	-6	.	.
CCOc1ccc(N(Cc2cc3cc(C)ccc3[nH]c2=O)C(=O)C(C)C)cc1	.	.	-4	.	.
CC(=O)Oc1oc(-c2ccccc2)nc1/C=N/c1ccccn1	-11	-62*	-1	-3	.
Cc1ccccc1/C=C/C12NC(=O)CN1c1ccccc1C2(C)C (stereo not given)	31*	19	-2	1	-7
CC(C)CCNC(=O)CCNC(=O)NCc1nc2c(cnn2-c2ccccc2)c(=O)[nH]1	.	.	0	.	.
O=C(CN1CCCCC1)N1CCCc2ccccc21	-39	-82*	-24	-6	.
Cc1cc(OCCCCNC(C)C)cc(C(C)C)c1	-13	-69*	-20	2	6
CCC(C)[C@H](NC(=O)NC1CCN(Cc2ccccc2)CC1)C(=O)OC (stereo not given in full)	-38	-50*	-5	4	.
COc1ccccc1N=c1oc2cc(O)ccc2cc1C(N)=O	-10	-54*	2	-52*	-71*
O=c1[nH]c(CN2CCN(C/C=C/c3ccccc3)CC2)nc2cc(Cl)ccc12	-20	-53*	-2	6	.
N#CC1=C(N)SC(N)=C(C#N)C1c1ccc([N+](=O)[O-])cc1	-14	-18	21	11	-84*
N#CCCn1cc(C(=O)CSc2ncc(C(F)(F)F)cc2Cl)c2ccccc21	.	.	7	.	.
O=C(O)/C=C/c1ccc(-c2ccc(Br)cc2)o1	.	.	8	.	.
Cc1ccc(C)c(OCC(O)CN2CCC(Cc3ccccc3)CC2)c1 (stereo not given)	-9	-7	-2	-2	7
Cc1cn2c(=O)c(S(=O)(=O)N3CCN(c4cccc(C)c4C)CC3)c(C)nc2s1	.	.	-1	.	.
Cc1cccc(CSc2nc3ccncc3n2CC(=O)Nc2cc(C)cc(C)c2)c1	-11	-55*	-17	-2	12
Cc1cccc(NC(=O)CSc2nccn2Cc2ccccc2Cl)c1C	.	.	-4	.	.
COc1ccc(Nc2nc(N3CCCC3)nc(N3CCCC3)n2)c(OC)c1	146*	44	-4	1	.
COc1cc(C2C3=C(CCCC3=O)OC3=C2C(=O)CCC3)ccc1OCc1ccc(C(=O)O)cc1	.	.	3	.	.
CN(CCCOc1ccccc1F)Cc1ccccc1	-31	-85*	-6	-7	-1
O=C1COc2ccc(-c3csc(=Nc4ccc(OC(F)F)cc4)n3CC3CCCO3)cc2N1 (stereo not given)	-19	-27	-4	1	.
Cn1c(=O)[nH]c(=O)c2c1nc(SCCN1CCOCC1)n2Cc1ccccc1	-11	-70*	-2	-6	3
CCCNC(=O)C1(C)CCN(CCOc2ccc(Cl)cc2)C1 (stereo not given)	-1	-72*	-1	-1	6
Cc1c(-c2ccccc2)oc2c(C(=O)N3CCC3)cccc2c1=O	.	.	1	.	.
Cn1cnc([N+](=O)[O-])c1S(=O)(=O)c1cccc(Cl)c1	-12	-92*	-3	-5	-1
Cc1ccsc1C=Nn1c(-c2n[nH]c3c2CCC3)n[nH]c1=S	.	.	.	-3	.
COc1ccc(Cl)cc1-c1cc(C(=O)NCc2cccc(Cl)c2)[nH]n1	-13	-71*	-4	-3	-13
